# The whole screen tested about 390,000 compounds, of which about 17,000 (4.4%) were called active. About 8% were inconclusive and are not listed. For the sample, actives were picked, then their nearest neighbours and some compounds at random. A number with no mark means an inactive call. Calls follow the shape of the dose curve; as a rule, active = well fitted inhibition curve with a large enough effect; inconclusive = small, poorly fitted or top-dose-only effect; inactive = no such curve, though single readings can be large or run the other way.
# Target: Lysine-specific demethylase 4A (Homo sapiens) (UniProt O75164)
# Test: qHTS Assay for Inhibitors of JMJD2A-Tudor Domain; also: nearly all actives have a fitted effect of over 50% in size
# Conditions: AlphaScreen JMJD2A-Tudor / H3K4me3 peptide binding; series mostly up to 114 µM; activity change, negative = inhibition: at the top concentration
# % is scaled to controls: 0 for no effect and ±100 for the full control effect; potency is read from the fitted curve at half-maximal effect.
# Lysine-specific demethylase 4A (Homo sapiens), sequence (O75164 whole entry, looked up, the tested form may be a part): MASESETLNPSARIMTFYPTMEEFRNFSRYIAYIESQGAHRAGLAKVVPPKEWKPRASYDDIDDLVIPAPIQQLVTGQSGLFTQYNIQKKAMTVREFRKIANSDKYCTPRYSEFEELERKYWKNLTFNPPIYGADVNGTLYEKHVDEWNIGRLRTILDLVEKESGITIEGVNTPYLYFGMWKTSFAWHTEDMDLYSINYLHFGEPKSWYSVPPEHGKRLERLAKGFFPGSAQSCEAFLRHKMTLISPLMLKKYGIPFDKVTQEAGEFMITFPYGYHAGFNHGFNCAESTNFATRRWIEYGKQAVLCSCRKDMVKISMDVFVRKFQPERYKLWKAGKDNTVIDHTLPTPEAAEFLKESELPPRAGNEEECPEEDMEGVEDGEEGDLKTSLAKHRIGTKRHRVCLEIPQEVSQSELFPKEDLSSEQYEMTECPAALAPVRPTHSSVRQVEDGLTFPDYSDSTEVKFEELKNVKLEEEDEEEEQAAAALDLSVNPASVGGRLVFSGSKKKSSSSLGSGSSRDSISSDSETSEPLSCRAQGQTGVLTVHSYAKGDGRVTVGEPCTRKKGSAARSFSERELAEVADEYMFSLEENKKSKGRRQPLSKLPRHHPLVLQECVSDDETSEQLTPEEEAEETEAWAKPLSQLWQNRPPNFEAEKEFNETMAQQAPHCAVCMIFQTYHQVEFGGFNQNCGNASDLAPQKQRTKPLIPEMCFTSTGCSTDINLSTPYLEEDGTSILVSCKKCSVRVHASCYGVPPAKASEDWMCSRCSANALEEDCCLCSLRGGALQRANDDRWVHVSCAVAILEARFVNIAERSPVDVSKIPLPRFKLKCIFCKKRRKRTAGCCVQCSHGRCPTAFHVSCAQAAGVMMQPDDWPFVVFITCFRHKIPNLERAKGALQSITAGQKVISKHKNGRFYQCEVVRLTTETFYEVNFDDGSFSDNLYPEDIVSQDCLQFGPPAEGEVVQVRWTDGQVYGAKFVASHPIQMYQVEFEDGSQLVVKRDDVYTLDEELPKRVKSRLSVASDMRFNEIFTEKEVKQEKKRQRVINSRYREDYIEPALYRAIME
SMILES,"activity change, negative = inhibition",Potency
Cc1nn(C(C)C(=O)NCCc2ccccc2)c(=O)c2c1sc1ccccc12 (stereo not drawn),,inactive
O=C(O)CSC(NC(=O)c1cccnc1)(C(F)(F)F)C(F)(F)F,,89.1 µM (active)
CCOc1ccc2nc(N3CCCC(C(=O)Nc4cc(C)ccc4C)C3)sc2c1 (stereo not drawn),-27.6%,
COc1ccc2c(c1OC)C(=O)N(c1ncn[nH]1)C2,,39.8 µM (active)
CC(CN1CCCCC1)OC(=O)c1ccccc1Cl (stereo not drawn),-24.7%,
O=C(N/N=C/c1cccc(Br)c1)c1ccc(N2CCCC2=O)cc1,,56.2 µM (active)
Cc1cnc(NC(=O)Cn2cnc3c2c(=O)n(C)c(=O)n3C)s1,3.52%,
Cc1ccc(NN=Nc2nc3c([nH]2)c(=O)n(C)c(=O)n3C)cc1,,14.1 µM (active)
CC(C)Sc1nc(N)nc2c1ncn2C1OC(CO)C(O)C1O (stereo not drawn),-8.97%,
CCc1nccn1S(=O)(=O)c1cc(Br)ccc1Br,-1.49%,
O=C(Cn1cnc2c(OCc3ccccc3)ncnc21)NCCCn1ccnc1,-13.8%,
CCc1cc(-c2n[nH]c(=S)n2CC(C)C)cs1,,28.2 µM (active)
Cc1c(C(=O)NCc2ccccc2Br)oc2ccc3c(c12)C(=O)CC(C)(C)O3,-20.7%,
COc1ccc(CCNc2nc3c(-c4cccc(F)c4)nnn3c3ccccc23)cc1OC,-4.97%,
CCN(CC)c1nc(C#N)nc(OC)n1,-7.69% [at 57.1 µM],
O=C(Nc1ccc(F)cc1F)c1cnn(-c2ccc(F)cc2)c1-n1cccc1,10.7%,
COC(=O)CCSc1nccn1Cc1ccccc1,,35.5 µM (active)
Cc1cccn2c(=O)c(C(=O)NC(C)c3ccccc3)cnc12 (stereo not drawn),-5%,
Cc1ccc(S(=O)(=O)N2CCCC(C(=O)N3CCN(C)CC3)C2)cc1 (stereo not drawn),,2.82 µM (active)
CCN(CC)CCn1c2c(c(SCC(=O)Nc3nc4ccccc4s3)nc1=O)CCCC2,-13.8%,
Cc1ccccc1CSc1nc(-c2ccccc2)nc2c1Cc1c(CO)cnc(C)c1O2,4.4%,
O=C(NC(=O)c1ccccc1N1CCCCC1)Nc1ccc(Br)cc1,-15.4%,
CCN(CC)C(=O)CCC(=O)Nc1ccc(C(=O)OC)cc1,-13.2%,
O=C(CCS(=O)(=O)c1ccc2c(c1)NC(=O)CO2)Nc1cccc(C(F)(F)F)c1,-2.96%,
CCOC(=O)c1sc(NC(=O)CSc2nc(C)cc(C(F)(F)F)n2)c(C#N)c1C,,50.1 µM (active)

SMILES,"activity change, negative = inhibition",Potency
CCc1ccccc1NS(=O)(=O)c1ccc2nc(-c3ccccc3)[nH]c2c1,-10.6%,
N#C/C(=C(\O)C(F)(F)F)c1nnc2n1CCCCC2,1.4%,
CN(C)CCOCCOc1ccc(Cl)c2ccccc12,,3.16 µM (active)
COc1ccc(-c2cc(C(=O)NC(C(=O)O)C(C)C)c(C)o2)cc1OC (stereo not drawn),-11.8%,
CCc1cc(C(=O)c2ccc(OC)cc2)c(NC(=O)CN2CCN(C)CC2)s1,-35.7%,
Cc1cc(S(=O)(=O)NCc2ccccn2)c(Cl)cc1Cl,4.12%,
O=C(CN1CCN(Cc2ccccc2)CC1)Nc1ccc(F)c(F)c1,,6.31 µM (active)
CC1=C(c2ccc(C)c(C)c2)S(=O)(=O)NC1=NCc1ccccc1Cl,-22.5%,
Cc1cc(OCC(=O)Nc2ncn[nH]2)c(C)c(C)c1Br,-7.56%,
CCc1ccc(NC(=O)c2cc(S(=O)(=O)N3CCCC(C)C3)cn2C)cc1 (stereo not drawn),2.88%,
COc1ccc(C2=NC3(CCCCC3)N(CC(=O)Nc3ccc(C(C)C)cc3)C2=O)cc1,-11.7%,
Cc1ccc(CN2C(=O)SC(Nc3ccccc3)C2=O)cc1 (stereo not drawn),14.8%,
CCN(CC)CCNC(=O)c1cc2c(=O)oc3ccc(C)cc3c2s1,5.72%,
CCOc1ccc(CNC(=O)c2cc(-c3ccc(Cl)s3)nc3ccccc23)cc1,-6.83%,
CCOC(=O)c1ccc(NC(=O)CCS(=O)(=O)c2ccc(C)cc2)cc1,-3.88%,
COc1cccc(-n2c(=S)sc3c(=O)n(-c4ccccc4OC)c(SCC4OCCO4)nc32)c1,-30.1%,
CCC(Sc1nc2n[nH]c(C)c2c(=N)n1-c1ccccc1Cl)C(=O)N(CC)CC (stereo not drawn),-4.81%,
COc1cccc(OC)c1C(=O)Nc1nnc(C(C)C)s1,-3.66%,
COc1cc(OC)c(NC(=O)c2cnc(N3CCCC3)nc2C)cc1Cl,5.63%,
NC(=O)C1CCN(Cc2nc3c(Br)cc(Br)cc3c(=O)[nH]2)CC1,,3.16 µM (active)
CC(=O)Nc1ccc(NS(=O)(=O)c2ccc3c(c2)NC(=O)CC(=O)N3)cc1,-12.2%,
CC(=O)Nc1cc(C(=O)NCc2ccc(F)cc2)ccc1Sc1ccc(F)cc1,-11.9%,
O=C(c1ccc2c(=O)n(Cc3ccco3)c(=S)[nH]c2c1)N1CCCC1,-18.4%,
C=CCN(C(=O)c1cc(C)cc(C)c1)C1(C(=O)Nc2ccccc2)CCN(C(C)C)CC1,-22.4%,
CCS(=O)(=O)N1Cc2ccccc2CC1C(=O)Nc1ccc(OC)cc1OC (stereo not drawn),-9.15%,

SMILES,"activity change, negative = inhibition",Potency
Cc1ccccc1OCCSc1nc2ccc(NC(=O)c3ccco3)cc2s1,-9.93%,
COc1ccc(NC(=O)C2C3C=CC(C3)C2C(=O)NCc2ccccn2)c(OC)c1 (stereo not drawn),,50.1 µM (active)
Cc1onc(-c2ccc(F)cc2F)c1C(=O)Nc1cccc(C(F)(F)F)c1,11%,
O=C(N/N=C/c1cc(Cl)cc([N+](=O)[O-])c1O)C(O)(c1ccccc1)c1ccccc1,,50.1 µM (active)
O=C1CC(c2ccc(F)cc2F)c2cc3c(cc2N1)OCO3 (stereo not drawn),-15.8%,
CCOc1ccc2nc(/N=C/c3nc(-c4ccccc4)oc3O)sc2c1,0.641%,
Cc1ccc(S(=O)(=O)N(CC(=O)Nc2ccc(Cl)cc2Cl)c2ccccc2C)cc1,-1.12%,
O=C(c1ccc2c(c1)N(Cc1ccccc1)C(=O)c1ccccc1S2(=O)=O)N1CCC(Cc2ccccc2)CC1,-15.2%,
COc1c(O)ccc2c1CN1CCc3cc4c(cc3C1C2)OCO4 (stereo not drawn),,44.7 µM (active)
Cc1cc(C)cc(OC(C)C(=O)Nc2nc3c(s2)CCCC3)c1 (stereo not drawn),-28.1%,
COC(C(=O)Nc1ccc(C(C)=O)cc1)c1ccccc1 (stereo not drawn),-6.88%,
CCN(C(=O)Cn1cc(S(=O)(=O)N2CCN(c3ccccc3F)CC2)c2ccccc2c1=O)c1ccc(C)c(C)c1,-16.1%,
CCc1ccc(NC(=O)c2cc(S(=O)(=O)NC3CCCCCC3)ccc2F)cc1,-16.5%,
O=C(Nc1ccc(S(=O)(=O)N2CCC(c3nc4ccccc4s3)CC2)cc1)c1ccccc1F,1.99%,
Cc1ccc(S(=O)(=O)N2CC(=O)Nc3ccccc32)cc1C,-9.3%,
CCN1CCN(C(C(=O)NC2CCCC2)c2cc3c(cc2[N+](=O)[O-])OCO3)CC1 (stereo not drawn),-10.4%,
O=C(CC(=O)c1cccnc1)c1ccccc1,-10.3%,
COc1ccc(-n2nnc(-c3nsc(NC(=O)c4ccc(C)c(C)c4)n3)c2C)cc1Cl,-11.7%,
CCc1c(C)sc(NC(=O)c2cccs2)c1C(N)=O,,89.1 µM (active)
COCCCNC(=O)c1ccc2c(c1)ncn2-c1ccccc1OC,14.4%,
COc1ccc(CCNC(=O)C(=O)NCC(c2ccco2)S(=O)(=O)c2cccs2)cc1OC (stereo not drawn),-2.6%,
COc1cccc(NC(=O)c2ccc3nc(CCc4ccccc4)oc3c2)c1,-2.56%,
Cc1c(-c2cccc(NC(=O)C(C)(C)C)c2)nc2ncccn12,-1.61%,
CCC(=O)c1ccc(OCC(=O)Nc2ccc(N3CCCCC3)cc2)cc1,-7.05%,
Clc1ccc(-n2nnnc2CN2CCCCC2)cc1Cl,6.72%,

SMILES,"activity change, negative = inhibition",Potency
Cc1cc([N+](=O)[O-])c(NC2CCCCC2)c([N+](=O)[O-])c1,,25.1 µM (active)
Cc1ccc(CNCc2ccc3c(c2)OCO3)c(C)c1,,39.8 µM (active)
Cn1c(-c2sc3cc(C(F)(F)F)cnc3c2-c2ccccc2)n[nH]c1=S,-31.9%,
CC(C)(C)c1ccc(OCC(=O)N2CCC(c3nc4ccccc4s3)CC2)cc1,-13.2%,
COC(=O)CC1=NN(c2ccccc2)C(=O)C1,-19.2%,
Cc1c(Cl)c([N+](=O)[O-])nn1Cc1ccc(C(=O)N/N=C\c2cc(Cl)ccc2O)o1,-25.2% [at 57.1 µM],
O=C(COc1ccccc1)Nc1ccc(F)cc1,2.1%,
COc1ccc(N2CCN(Cc3nnc(-c4ccccc4)o3)CC2)cc1,-22.4%,
Cc1ccc(NC(=O)Nc2sc3nc4n(c(=O)c3c2C)CCC(C)CC4)c(Cl)c1 (stereo not drawn),-6.18%,
NC(=O)[C@H]1CC2(CC(c3cccc(NC(=O)[C@H]4CCC(=O)N4)c3)=NO2)CN1C(=O)c1ccccc1C(=O)c1ccccc1 (stereo partly drawn),,89.1 µM (active)
Clc1ccccc1-c1cc(COc2ccc3ccccc3c2)no1,186%,
CCCn1c(NCc2ccc(N(CC)CC)cc2)nc2ccccc21,,39.8 µM (active)
COC(=O)c1ccc(NC(=O)CCc2c(C)nn(-c3ccc(N4CCCC4)nn3)c2C)cc1,-28%,
CSc1ccc(CCNC(=O)c2cc(C)nc3c2c(C)nn3-c2cccc(F)c2)cc1,7.77%,
C#CCOCCOCCOCCNc1nc(N2CCN(C(=O)C([C@@H](C)CC)n3cc(C(N)COC(=O)C(F)(F)F)nn3)CC2)nc(N2CCN(C(=O)[C@H](CCCCN)n3cc(C(N)CC(C)C)nn3)CC2)n1 (stereo partly drawn),,56.2 µM (active)
O=C(NCc1ccccc1)c1cccc(NC(=O)N2CCSc3ncccc32)c1,5.17%,
CCn1c(C(=O)Nc2cc(Cl)ccc2C)cc2sc(Cl)cc21,4.73%,
Cc1ccc(N(C)C(=O)C2CCN(S(=O)(=O)c3ccc4c(c3)CCCN4C(=O)C3CCC3)CC2)cc1,-11.6%,
NC(=O)C1CCN(C2OC(=O)c3ccccc32)CC1 (stereo not drawn),-12.3%,
COc1ccc(Cc2nnc(NC(=O)Cc3cccs3)s2)cc1,,28.2 µM (active)
CCOC(=O)c1ccc(NC(=O)C2CC(=O)N(c3ccc4c(c3)OCCO4)C2)cc1 (stereo not drawn),-16.7%,
O=C1CCCCN1CCCC(=O)N1CCCC(Nc2ccc(F)cc2)C1 (stereo not drawn),-26.6%,
CCc1ccc(NC(=O)CN2C(=O)C(c3ccccc3)=NC23CCCCCC3)cc1,-9.73%,
